The text below walks through data of PubChem BioAssay (NCI).

Common to all, as to test: NCI-60 one-dose screen, 48 h (100 = growth as untreated, 0 = no growth, -100 = all killed)
Common to all, as to conditions: 10 µM unless noted

The subject of experiment [1] is DU-145 prostate.
The subject of experiment [2] is K-562 leukemia.
The subject of experiment [3] is MALME-3M melanoma.
Experiment [4] deals with MDA-MB-231 breast.
Experiment [5] relates to RXF 393 renal.
For experiment [6], the system named is SF-268 CNS.
The subject of experiment [7] is SF-295 CNS.
The test system of experiment [8] is SF-539 CNS.
The test system of experiment [9] is UACC-257 melanoma.
Experiment [10] relates to M14 melanoma.

Each structure is given as a SMILES string. Values joined by “and” are separate entries in the source; they are usually repeats but may differ in a detail not shown here. Equal entries are not always repeated. This is part of a sample that, as a whole, favours compounds with a hit. Of some 83,000 tested, about 20% had one in any assay.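 Activity criterion: percent growth below 10, measured after cells in 96-well plates were exposed to a single compound concentration for 48 hours.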 Active and inactive are the calls of the source.

`C=CCN1C=CC(=O)[C@H](O[Si](C)(C)C(C)(C)C)[C@@H]1/C=C/c1ccccc1`: the growth is -59.1% [100 µM] (active) in experiment [1]; 4.18% [100 µM] (active) in [2]; -57.5% [100 µM] (active) in experiment [3]; -68.3% [100 µM] (active) in experiment [4]; -45.5% [100 µM] (active) in [5]; -58.2% [100 µM] (active) in experiment [6]. Besides, the growth in experiment [7] is -66.7% [100 µM] (active); in [8], -82.7% [100 µM] (active); in experiment [9], -75.9% [100 µM] (active); in experiment [10] it was -78.6% [100 µM] (active).

In the case of `C/C=C(/C)C(=O)O[C@@H]1CC(C)(C)CC2C34OC(=O)[C@@]21CC[C@@]3(C)[C@]1(C)CCC2C(C)(C)C(=O)CC[C@]2(C)C1C[C@@H]4Cl` (stereo not given in full), the growth in [1] was 104% (inactive); in [2] it was 85.6% (inactive); in [3], 90.8% (inactive); in experiment [4] it was 93.4% (inactive); in experiment [5] it was 108% (inactive); in [6] it was 93% (inactive). Besides, the growth in [7] was 97.3% (inactive); in experiment [8], 85% (inactive); in experiment [9], 89.8% (inactive); in [10], 93.1% (inactive).

As for `c1ccc(Cc2cccc[n+]2C(c2ccccc2)c2ccccc2)cc1`, the growth in experiment [1] is 68.9% (inactive); in [2] it was 33% (inactive); in experiment [3], 23% (inactive); in experiment [4], 68.2% (inactive); in experiment [5] it was 93.3% (inactive); in [6], 64.9% (inactive). In addition, the growth is 73.6% (inactive) in experiment [7], 56.6% (inactive) in experiment [8], 7.44% (active) in [9] and 59.8% (inactive) in experiment [10].

With `Nc1c(C(=O)Nc2ccncc2)sc2nc3c(cc12)CCCCCCCC3`, the growth in experiment [1] is -75.5% (active); in experiment [2] it was -52% (active); in experiment [3] it was -84.6% (active); in experiment [4], -72.7% (active); in experiment [5] it was -80.6% (active); in [6], -62.4% (active). Moreover, the growth is -77% (active) in experiment [7], -91.7% (active) in experiment [8], -75.7% (active) in experiment [9] and -80.1% (active) in [10].

Turning to `OCCN1CCN(c2cc(-c3cccc(OC(F)(F)F)c3)nc3ccc(N4CCCC4)cc23)CC1`, the growth is 58% (inactive) in experiment [1]; -10.2% (active) in experiment [2]; 34.6% (inactive) in experiment [3]; 58.2% (inactive) in [4]; 51% (inactive) in [5]; 66.6% (inactive) in [6]. For the same molecule, the growth was 72.5% (inactive) in experiment [7], 66.4% (inactive) in experiment [8], 65.2% (inactive) in experiment [9] and 27.5% (inactive) in experiment [10].

Turning to `CCOC(=O)c1cnn(CC(O)CC)c1NC(=O)NCc1ccccc1C(F)(F)F` (stereo not given), the growth in experiment [1] was 109% (inactive); in [2] it was 88.5% (inactive); in experiment [3], 103% (inactive); in experiment [4], 105% (inactive); in [5], 119% (inactive); in experiment [6], 100% (inactive). Further, the growth in [7] is 90.7% (inactive); in [8] it was 99.1% (inactive); in experiment [9], 103% (inactive); in [10], 88.2% (inactive).

As to `CCOC(=O)c1c(-c2ccc(OC)cc2)c(C#N)c2c(C#N)c(N)nn2c1N`, the growth in experiment [1] is 56.1% (inactive); in [2] it was 5.64% (active); in experiment [3] it was 30.8% (inactive); in experiment [4] it was 28.4% (inactive); in experiment [5] it was 59.7% (inactive); in experiment [6] it was 40.2% (inactive). For the same molecule, the growth was 28.2% (inactive) in experiment [7], 25.1% (inactive) in experiment [8], 49.9% (inactive) in experiment [9] and 34.2% (inactive) in experiment [10].

Consider `O=c1cc(N/N=C/c2ccc(F)cc2)c2cc(Cl)ccc2[nH]1`, for which the growth in [1] was 102% (inactive); in [2], 2.38% (active); in [3] it was 98.4% (inactive); in [4], 94.4% (inactive); in [5], 113% (inactive); in experiment [6] it was 106% (inactive). The growth in experiment [7] is 100% (inactive); in experiment [8], 104% (inactive); in [9], 85.8% (inactive); in experiment [10], 81.2% (inactive).

Regarding `[Cu+].[NH-][C@H]1C[N-]C(=O)[C@H]([C@H]2CCN=C(N)N2)[N-]C(=O)/C(=C\NC(N)=O)[N-]C(=O)[C@H](CNC(=O)C[C@@H](N)CCCN)[N-]C(=O)[C@H](CO)[N-]C1=O`, the growth in experiment [1] is 112% (inactive); in experiment [2], 101% (inactive); in experiment [3], 101% (inactive); in [4], 101% (inactive); in experiment [5], 105% (inactive); in experiment [6], 107% (inactive). The growth in [7] is 99.6% (inactive); in experiment [8], 106% (inactive); in experiment [9], 99.8% (inactive); in experiment [10] it was 104% (inactive).

On to `CC12OC(CC(O)C1O)n1c3ccccc3c3c4c(c5c6ccccc6n2c5c31)C(=O)N(CCN1CCOCC1)C4=O` (stereo not given), for which the growth in experiment [1] is 3.22% (active); in experiment [2] it was 7.56% (active); in [3] it was -18% (active); in [4] it was 44.2% (inactive); in experiment [5], -6.91% (active); in experiment [6], 17.9% (inactive). Besides, the growth in [7] was -14.5% (active); in experiment [8], 6.03% (active); in experiment [9], 14.7% (inactive); in [10], -3.54% (active).

In the case of `Nc1n[nH]c2cccc(C#Cc3cccc(NC(=O)c4ccc(N5CCOCC5)c(C(F)(F)F)c4)c3)c12`, the growth in experiment [1] is 25.7% (inactive); in experiment [2], 0.995% (active); in experiment [3], 11.2% (inactive); in experiment [4], -22.3% (active); in experiment [5], -66% (active); in experiment [6] it was 23.4% (inactive). The growth was -36.9% (active) in experiment [7], -56% (active) in experiment [8], 17.6% (inactive) in experiment [9] and 3.69% (active) in experiment [10].

For the molecule `CC(C)(C)c1cc(NC(=O)Nc2ccc(-c3cn4c(n3)sc3cc(OCCN5CCOCC5)ccc34)cc2)no1`, the growth is 35.5% (inactive) and 45.5% (inactive) in [1]; 11.9% (inactive) and 33.9% (inactive) in [2]; 28.9% (inactive) and 20.2% (inactive) in experiment [3]; 43.3% (inactive) and 35.6% (inactive) in [4]; -6.16% (active) and -13.6% (active) in [5]; 37.2% (inactive) and 22.8% (inactive) in experiment [6]. In addition, the growth was -58.7% (active) and 16.4% (inactive) in experiment [7]; -83.3% (active) and 13.6% (inactive) in experiment [8]; 4.5% (active) and -6.8% (active) in experiment [9]; 37.4% (inactive) and 24% (inactive) in experiment [10].
